Results filed as inconclusive are left out. A number with no mark means an inactive call. Activity calls are given as the source filed them. Calls follow the shape of the dose curve; as a rule, active = well fitted cell-killing curve with a large enough effect; inconclusive = small, poorly fitted or top-dose-only effect; inactive = flat fitted curve, though single readings scatter.
Assay: Quantitative highthroughput screen to assess conditional lethalithy of NOMO1 cells grown in RPMI1640 with dialyzed fetal bovine serum (RPMI+ds) (AID 1963877); also: nearly all actives have a fitted effect of over 30% in size
Details: NOMO1 in RPMI+dialyzed FBS viability, ATP luminescence, 48 h; series mostly up to 45.8 µM; viability: at the top concentration
Excerpt: Assay Provider: Jason Cantor Ph.D.
Department of Biochemistry
University of Wisconsin-Madison, Madison, WI, USA
Chemical screening studies have identified drug sensitivities across hundreds of cancer cell lines but most putative therapeutics fail to translate. Discovery and development of drug candidates in models that more accurately reflect nutrient levels in human blood is a major challenge. Here we performed high-throughput screens in conventional versus Human Plasma-Like Medium (HPLM) to identify compounds that were "missed" when screening using the artificial culture condition. Sets of conditional anticancer compounds spanned phases of clinical development and included non-oncology drugs were assessed. […] We also traced conditional phenotypes for several chemotherapeutics to availability of HPLM-specific metabolites and confirmed others for compounds whose reported targets are encoded by nonessential genes. Our findings establish generalizable strategies for exploiting conditional lethality in HPLM to reveal therapeutic candidates and mechanisms of action in cancer cells.
Described herein are the results of each viability screens against three cell lines: NOMO1 (an acute myeloid leukemia cell line); P12-Ichikawa (a T-cell acute lymphoblastic leukemia); and SEM (a B-cell ALL). Each assay was screened using 3 different cell culture media: homemade human plasma-Like medium with 10% dialyzed fetal bovine serum (HPLM+ds); RPMI1640 with 10% untreated FBS and 5mM glucose (RPMI+s); and RPMI1640 with 10% dialyzed fetal bovine serum and 5 mM glucose (RPMI+ds).
PROTOCOL TABLE (as described by Inglese J, Shamu CE and Guy RK. 2007)
SEQUENCE No. (e.g., 1, 2, 3, etc.); […] (e.g., Cells, Incubation, Reagent, etc.); VALUE and DESCRIPTION.
1; Cells; 5 uL; white, solid bottom 1536-well Greiner assay plate.
2; Compounds; 23 nL; Kalypsis pin tool (Wako USA) equipped with a 1536-well pin head to transfer to the assay plates.
3; Incubation; 48 hours; 37C incubation.
4; Reagent; 3 uL; CellTiter Glo (Promega).
5; Incubation; 5 min, room temperature
6; Detection; Luminescence, Viewlux PerkinElmer.
NOTES (numbers refer to Sequence numbers above)
1. Briefly, 5 ul of cell reagent was dispensed using a Multidrop Combi Dispenser. The NOMO1 and SEM cells were plated at 500 cells/well and the P12-Ichikawa line at 1000 cells/well.
2. After seeding the cells, 23 nL of MIPE 4.1 library compounds (in DMSO) were added to each plate using a Kalypsys 1536 Pintool dispenser. Bortezomib at final concentration of […] and DMSO were added to each plate as positive and negative controls respectively. For each screen, MIPE 4.1 compounds were added over an eleven-point concentration range […] in 3-fold dilutions.
3. Each plate was covered with a stainless steel gasketed lid to prevent evaporation and incubated for 48 hour at 37C, 95% relative humidity, and 5% CO2.
4-5. Three microliter CellTilter-GloTM luminescent substrate mix (Promega) reagent was added to the assay plate and incubated at room temperature for 5 min.
6. The luminescence signal was measured using a ViewLux (PerkinElmer) multiplate reader with a 2 second exposure time per plate. Data for each compound were normalized as percent viability such that measurements for DMSO and the empty well controls in each plate were defined as 100% and 0%, respectively.
Potency is read from the fitted curve at half-maximal effect.

SMILES | viability [%] | Potency
CC(C)N(CCNC(=O)CN1CCCC1=O)C(C)C | 102 | –
C[C@]12COC(=O)C[C@@H]1CC[C@@H]1[C@H]2CC[C@@]2(C)[C@H]1CC[C@]2(C)O | 92.6 | –
Cc1ccccc1-n1c(Cn2ncc3c(N)ncnc32)nc2cccc(C)c2c1=O | – | 0.833 µM (active)
O=C(O)CNC(=O)c1c(O)c2ccccc2n(Cc2ccccc2)c1=O | 87.8 | –
NCC1(CC(=O)O)CCCCC1 | 90.5 | –
O=[N+]([O-])c1ncc[nH]1 | 108 | –
CC[C@@H]1[C@@H](C)O[C@@](O)([C@@H](C)[C@H](O)[C@H](C)[C@H]2OC(=O)C=CC=C[C@@H](C)[C@@H]([C@@H](C)[C@@H](O)[C@H](C)[C@@]3(O)C[C@H](O[C@H]4C[C@H](O)[C@H](O)[C@H](C)O4)[C@H](CC)[C@@H](C)O3)OC(=O)C=CC=C[C@@H]2C)C[C@H]1O[C@H]1C[C@H](O)[C@H](O)[C@H](C)O1 | – | 2.64 µM (active)
CN(C)CCN(C)CCc1ccc(Cl)c(Cl)c1 | 91.1 | –
CCc1c(C(=O)C(N)=O)c2c(OCC(=O)O)cccc2n1Cc1ccccc1 | 109 | –
COC1=C[C@@H]2[C@@H]3Cc4ccc(OC)c(O)c4[C@]2(CCN3C)CC1=O | 95.9 | –
NC1CC1c1ccccc1 (stereo not given) | 99.8 | –
CC1(N2CCC(n3c([C@@H]4CCCNC4)nc4ccccc43)CC2)CCCCCCC1 | – | 16.6 µM (active)
O=c1[nH]c2ccc(Cl)cc2c(N[C@@H]2CN3CCC2CC3)c1-c1nc2ccccc2[nH]1 | – | 0.148 µM (active)
CC(C)CC(N(C)C)C1(c2ccc(Cl)cc2)CCC1 (stereo not given) | 98.7 | –
COC[C@H]1OC(=O)c2coc3c2[C@@]1(C)C1=C(C3=O)C2CCC(=O)[C@@]2(C)C[C@H]1OC(C)=O (stereo not given in full) | 99.6 | –
C[C@H]1CCCC=CC2C[C@H](O)C[C@@H]2[C@H](O)C=CC(=O)O1 (stereo not given in full) | – | 0.0012 µM (active)
CNCC(O)c1ccc(O)cc1 (stereo not given) | 94.7 | –
CN1CCN(C(=O)O[C@H]2c3nccnc3C(=O)N2c2ccc(Cl)cn2)CC1 | 94.6 | –
O=C(N[C@H]1CN2CCC1CC2)c1ccc(Cl)cc1 | 107 | –
Cc1cccc(C)c1NC(=O)CN1CCCC1=O | 112 | –

SMILES | viability [%] | Potency
CCC1(c2ccc(N)cc2)CCC(=O)NC1=O (stereo not given) | 109 | –
CCN1C[C@]2(OC(=O)c3ccccc3NC(C)=O)CC[C@H](OC)[C@@]34[C@H]5CC6[C@@H](OC)C[C@](O)(C(C[C@@H]23)[C@@H]14)[C@@]5(O)[C@@H]6OC | 89.1 | –
CN[C@@H]1Cc2cccc3[nH]c(=O)n(c23)C1 | 97.8 | –
CC(C)N[C@@H]1CCn2c(=O)[nH]c3cccc(c32)[C@@H]1O | 92.9 | –
CCCC(C)(COC(N)=O)COC(=O)NC(C)C (stereo not given) | 106 | –
COC1=CC(C)=C[C@@H](C)[C@@H](O)[C@@H](C)CC(C)=CC=C[C@H](OC)[C@H]([C@@H](C)[C@@H](O)[C@H](C)[C@@]2(O)C[C@@H](O)[C@H](C)[C@@H](C(C)C)O2)OC1=O | – | 0.0743 µM (active)
Cc1[nH]nc2ccc(-c3cncc(OC[C@@H](N)Cc4c[nH]c5ccccc45)c3)cc12 | – | 0.743 µM (active)
CC(O)=C(C#N)C(=O)Nc1cc(Br)ccc1Br | 95.3 | –
CC1=NN=C(c2ccc(N)cc2)c2cc3c(cc2C1)OCO3 | 90 | –
CC(=O)Nc1ccc(OC[C@](C)(O)C(=O)Nc2ccc([N+](=O)[O-])c(C(F)(F)F)c2)cc1 | 90.7 | –
O=C(O)c1nn(Cc2ccc(Cl)cc2Cl)c2ccccc12 | 97.2 | –
CN(C)[C@@H]1C(=O)C(C(N)=O)=C(O)[C@@]2(O)C(=O)C3=C(O)c4c(O)cccc4[C@@](C)(O)[C@H]3C[C@@H]12 | 96 | –
CC(C)C[C@H](CN)CC(=O)O | 98.5 | –
Cc1c(N)nc([C@H](CC(N)=O)NC[C@@H](N)C(N)=O)nc1C(=O)N[C@H](C(=O)N[C@@H](C)[C@H](O)[C@@H](C)C(=O)N[C@@H](C(=O)NCCc1nc(-c2nc(C(=O)NCCC[S+](C)C)cs2)cs1)[C@@H](C)O)C(O[C@H]1O[C@H](CO)[C@H](O)[C@@H](O)[C@@H]1O[C@H]1O[C@H](CO)[C@@H](O)[C@H](OC(N)=O)[C@H]1O)c1cnc[nH]1 (stereo not given in full) | – | 2.64 µM (active)
CC[C@H]1C=CC=CC[C@@H](C)[C@H](O)[C@@](C)(O)C(=O)[C@@H](C)[C@H](O)[C@@H](C)C(=O)[C@@H](C)[C@H](O)[C@@H](C)C=CC(=O)O[C@@H]2[C@@H](C)[C@H](CC1)O[C@]1(CC[C@H](C)[C@H](C[C@@H](C)O)O1)[C@H]2C | – | 4.69 µM (active)
O=C(O)C(=O)c1cn(Cc2ccccc2)c2ccc(-c3ccc(OC(F)(F)F)cc3)cc12 | 93.2 | –
NC1=NC(=O)N2CC12 (stereo not given) | – | 5.26 µM (active)
N[C@@H](Cc1ccc(N(CCCl)CCCl)cc1)C(=O)O | – | 9.35 µM (active)
Cc1ncc(OC[C@@]2(c3cccc(F)c3)C[C@H]2C(=O)Nc2ccc(F)cn2)c(C)n1 | 109 | –
CCCCCC[C@H]1C(=O)O[C@H](C)[C@H](NC(=O)c2cccc(NC=O)c2O)C(=O)O[C@@H](C)[C@@H]1OC(=O)CC(C)C | 78.2 | –
